A short description of test [1]: viability loss in pontine glioma line – cell-based, SU-DIPG-XVII, MIPE5.0, CellTiter-Glo, qHTS, dose response (AID 1347060).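 On AC50: cells exposed to compound for 48 hours before viability readout.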 Conditions: CellTiter-Glo ATP luminescence.
Test [2] is described as follows: viability loss in pontine glioma line – cell-based, SU-DIPG-XXV, MIPE5.0, CellTiter-Glo, qHTS, dose response (AID 1347065).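 Further: cells exposed to compound for 48 hours before ATP readout.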 The following applies: CellTiter-Glo ATP luminescence.
Test [3] is described as follows: JHH-DIPG-1 glioma cell viability, MIPE5.0 library, CellTiter-Glo luminescence, qHTS (AID 1347067).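 Further: cells exposed to compound for 48 hours before readout.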 The following applies: JHH-DIPG-1 glioma viability, CellTiter-Glo ATP luminescence. A general note: ATP-based viability assays read luminescence as a measure of living cells.
Test [4] in a line: growth inhibition of DIPG cells – cell-based, MIPE5.0 library, qHTS (AID 1347068; cut-off not given, nearly all actives have IC50 up to about 30 µM;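 on IC50: cells exposed to compound for 48 hours before viability readout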). The following applies: SU-DIPG-XXV viability. (In general: In qHTS, concentration-response curves come from the screen itself.)
Test [5] can be described thus: growth inhibition of DIPG cells – cell-based, MIPE4.0 library, CellTiter-Glo luminescence, qHTS (AID 1347066; cut-off not given, nearly all actives have AC50 up to about 30 µM;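 further: cells exposed to compound for 48 hours before readout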). Conditions: SU-DIPG-VI viability, CellTiter-Glo ATP luminescence.

Records with an inconclusive call do not appear. Active and inactive are the calls of the source. Unless noted, cut-off not given; nearly all actives show AC50 up to about 26 µM.

What is called AC50 is the concentration giving half of the maximal activity seen. One may read the IC50 as the concentration that gives 50% inhibition. As to `CCN(C)S(=O)(=O)Nc1ccc(F)c(C(=O)c2c[nH]c3ncc(-c4cnc(C5CC5)nc4)cc23)c1F`, the AC50 was 14.8 µM (active) in test [1], 7.42 µM (active) in test [2] and 16.6 µM (active) in test [3]. The IC50 in test [4] is 16.6 µM (active).

Regarding `CCn1c(=O)c(-c2ccc(Cl)cc2Cl)cc2cnc(Nc3ccc(N4CCNCC4)c(F)c3)nc21`, the concentration at half-maximal activity (AC50) in test [1] and in test [2] was 0.59 µM (active) each time. Besides, the result in test [3] and in test [4] was inactive.

`O=C(NCC(=O)N1CC[C@H](NC2CCC(O)(c3ccc(-c4ncccn4)cn3)CC2)C1)c1cccc(C(F)(F)F)c1` (stereo partly specified): the compound was classed as inactive in test [1], in test [2], in test [3] and in test [4].

`CC(=O)N1CCN(c2ccc(NC(=O)Cc3cnc(-c4ccnc(F)c4)c(C)c3)nc2)CC1`: the compound was classed as inactive in test [1], in test [2], in test [3] and in test [4].

Regarding `Oc1ccc([C@@H]2Oc3ccc(O)cc3[C@@H]3CCC[C@@H]32)cc1`, the AC50 in test [1] was 13.2 µM (active); in test [2] it was 11.8 µM (active). In addition, in test [5], the call was inactive.

Regarding `Cn1cc(C2=C(c3cn(C)c4cc([N+](=O)[O-])ccc34)C(=O)NC2=O)c2ccccc21`, the values for the half-maximal activity concentration (AC50) in test [1], in test [2] and in test [3] were 0.332 µM (active), 0.263 µM (active) and 0.468 µM (active), respectively. Besides, in test [4], the IC50 is 4.68 µM (active).

For the compound `CNCCCOc1cc(F)c(-c2c(Cl)nc3ncnn3c2N[C@@H](C)C(F)(F)F)c(F)c1`, the AC50 in test [1] was 0.0833 µM (active); in test [2] it was 0.118 µM (active); in test [3], 0.105 µM (active). In addition, the IC50 in test [4] was 0.235 µM (active).

For `COC(=O)c1ccc([C@H]2c3[nH]c4ccccc4c3C[C@H](C(=O)OC)N2C(=O)CCl)cc1`, the values for the AC50 in test [1], in test [2] and in test [3] were 13.2 µM (active), 5.25 µM (active) and 2.35 µM (active), respectively. For the same compound, the IC50 in test [4] is 14.8 µM (active).

These data come from PubChem BioAssay.
